ugtP null kill: growth inhibition of ugtP-null S. aureus, primary screen, RN4220 ugtP deletion, OD600; 16 h; growth inhibition, % (test concentration not listed); 330,000 compounds, 0.54% hits; in the data active = growth inhibition above about 68%;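 also: plate controls were untreated wells for no effect and antibiotic for full effect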
Sa RN4220 lethal: growth inhibition of S. aureus RN4220, primary screen, OD600; 16 h; inhibition, % (concentration not given with the values); 330,000 compounds, 0.33% hits; in the data active = inhibition above about 85%;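 also: plate controls were untreated cells for no effect and reference antibiotic for full effect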
Mtb bLac sens: beta-lactam sensitization of Mtb H37Rv, H37Rv; AID 434955, 2010; inhibition, % at 25 µM; M. tuberculosis H37Rv growth with meropenem, percent inhibition; 330,000 compounds, 0.27% hits; call rule not given here;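 also: growth measured after seven days incubation then overnight dye step; 0% = bacteria only wells and 100% = bacteria with antibiotic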
Mtb hypoxia inh: PubChem AID 1159583 | M. tuberculosis hypoxia-regulated fluorescent reporter, fluorescence | fluorescence inhibition, % (no concentration beside the values) | 300,000 compounds, 0.1% hits; in the data active = fluorescence inhibition mostly above about 23%, no sharp cut-off; inactive = mostly below about 17%
* hit, by the source's call; . = no result shown. The list is not random: actives were taken first. Their share in the collection is about 0.61%.

SMILES	ugtP null kill	Sa RN4220 lethal	Mtb bLac sens	Mtb hypoxia inh
CC(=O)c1ccc(NC(=S)Nc2ccc(Br)c(Cl)c2)cc1	100*	100*	94	7
CC1C=C(C(=O)O)OC(OCc2ccc(CO)cc2)C1 (configuration not stated)	-3	6	.	2
Cc1ccc(Nc2nc(NN=Cc3ccc4c(c3)OCO4)nc(N3CCOCC3)n2)cc1	-26	6	.	-10
CCC(C)C1CN(C(C)CN2CCCC2CN2C(N)=NCC2Cc2ccccc2)C(=N)N1CCc1ccc(Cl)c(Cl)c1 (configuration not stated)	98*	100*	.	.
Cc1nn(CC(C#N)=NO)c(C)[n+]1N	-5	-2	.	2
Cc1ccnc(NS(=O)(=O)c2ccc(NC(=O)C3CCCCC3)cc2)n1	3	5	3	9
Cc1ccc2c(c1)Oc1ccc([N+](=O)[O-])cc1C(=O)N2	-3	2	3	4
C[N+](C)(C)CCCCCC[N+](C)(C)C	1	7	1	10
COc1ccc(C(=O)NN=Cc2ccc(N(C)c3ccccc3)cc2)cc1	3	-2	.	7
Cc1ccc(-n2nnnc2C(Cl)(Cl)c2nnnn2-c2ccc(C)cc2)cc1	100*	100*	92	10
CC(=O)c1ccc(C)cc1OC(=O)c1cccc(F)c1	8	8	-4	3
O=C(CC1C(=O)N(C2CCCCC2)CC1Cc1ccccc1)Nc1ccccc1 (configuration not stated)	4	3	.	-1
CC(CCN1C(N(C)C)=NCC1C)c1ccccc1 (configuration not stated)	-1	7	.	12
Cc1ccc(S(=O)(=O)N2CCN(c3ncnc4scc(-c5ccccc5)c34)CC2)cc1	58	91*	-10	3
COc1ccc(C#Cc2c(C=O)n(C)c3ccccc23)cc1	100*	1	63	15
COc1ccc(C2=CC(=O)CC(c3ccc(F)cc3)C2)cc1F (configuration not stated)	-1	2	.	8
S=C(NCCc1ccc(Cl)cc1)Nc1ccc(Cl)cc1Cl	99*	100*	13	2
CN1CCc2c(c3c(n2C)CCN(C)C3c2cccnc2)C1c1cccnc1 (configuration not stated)	2	10	.	-2
ON=Cc1cn(-c2ccc(Cl)cc2)nn1	-1	4	.	-2
CCC(C)C1CN(C(C)CN2CCCC2CN2C(N)=NCC2CC(C)C)C(=N)N1CCc1ccc(Cl)c(Cl)c1 (configuration not stated)	99*	101*	.	.
CC(=NO)c1no[n+]([O-])c1C(C)=NO	0	3	.	-5
Cc1nn(-c2ccccc2)c2c1C1(C(=O)N(C)c3ccccc31)C(C#N)=C(N)O2 (configuration not stated)	-5	12	79	12
CCOC(=O)c1c(C)oc2c1c(C(c1ccccc1)N1CCOCC1)c(O)c1ccccc12 (configuration not stated)	89*	14	65	8
Cc1nn(-c2nc3ccccc3[nH]2)c(N)c1-c1ccc(Cl)cc1	95*	57	100	1
CCn1cc(C(=O)O)c(=O)c2cc(F)c(N3CCN(S(=O)(=O)c4ccc(Br)cc4)CC3)cc21	.	.	-4	.
SMILES	ugtP null kill	Sa RN4220 lethal	Mtb bLac sens	Mtb hypoxia inh
COc1cccc(-c2c(-c3cc(OC)cc(OC)c3)n(C)c3ccc(-c4cnc(N5CCOCC5)nc4)cc23)c1	-10	4	0	45*
Cc1cccc[n+]1CCCCCCCCCC[n+]1ccccc1C	9	5	4	13
COc1ccc2c3c(cccc13)C(=O)N(O)C2=O	20	-1	2	5
CN(C)[C@@H]1C(=O)C(C(N)=O)=C(O)[C@@]2(O)C(=O)C3=C(O)c4c(O)cccc4[C@@](C)(O)C3[C@H](O)C12 (some centres not stated)	.	.	6	.
Cc1cccc(C2(c3cccc(C)c3)CC2C(=O)Nc2ccc([N+](=O)[O-])cc2O)c1 (configuration not stated)	100*	100*	10	18
CC(=O)Nc1ccc(NC(=S)NC(=O)/C=C/c2ccco2)cc1	86*	4	10	-2
Cc1nc(SCC(=O)NCc2ccc3c(c2)OCO3)nc(C)c1C	10	5	3	23*
CON=C(COc1ccc(F)cc1)c1ccc(OC)cc1	-3	1	.	-10
Cc1nc2ccccc2c(=O)n1/N=C/c1ccc([N+](=O)[O-])o1	.	.	100	.
CCCOc1ccc(CCCN=C(N)N)cc1Cl	101*	37	-15	7
O=[N+]([O-])c1ccc(O)c(C=NNc2nn[nH]n2)c1	87*	95*	.	1
CCN1CCN(c2ccc(NC(=O)c3ccc([N+](=O)[O-])o3)cc2Cl)CC1	99*	100*	.	11
Clc1ccc(N=c2ssnc2Cl)nc1	95*	26	-7	7
CC(=O)c1c(C)n([O-])c2ccc(C)cc2[n+]1=O	13	16	20	64*
Cc1nn(-c2ccccc2)c2c1C1(C(=O)N3c4c(cccc41)C(C)CC3(C)C)C(C#N)=C(N)O2 (configuration not stated)	92*	96*	3	16
CC1(C)CC(=O)C2=C(C1)NC(Nc1nc3ccccc3o1)=NC2c1ccccn1 (configuration not stated)	8	3	91	-4
CN(C)c1nc(-c2ccccc2)c2cnn(Cc3ccccc3)c2n1	89*	-7	7	4
Nc1ccc2nc(-c3ccccc3)c(-c3ccccc3)nc2c1	.	.	5	.
COc1ccc(S(=O)(=O)N2CCCCC2)cc1NC(=O)CCNC(=O)c1ccccc1Cl	-2	-1	1	-1
NC(=NOCc1cccc([N+](=O)[O-])c1)c1nonc1N	10	4	.	3
CCN(CC)C(=O)CSc1nnc2nnc3cc(OC)ccc3n12	2	5	.	66*
COc1cc(C=NN2CCN(Cc3ccc(Cl)cc3)CC2)cc(Br)c1O	0	0	.	6
CCOc1ccc(/C=C2\SC(=S)N(NS(=O)(=O)c3ccccc3)C2=O)cc1OC	32	61	1	6
CCOc1ccc(Nc2nc(N3CCCCC3)nc(N3CCCCC3)n2)cc1	92*	-2	2	7
O=C(C[n+]1ccc(C(=O)NN=Cc2ccc(O)cc2)cc1)c1ccccc1	0	6	.	4
SMILES	ugtP null kill	Sa RN4220 lethal	Mtb bLac sens	Mtb hypoxia inh
Clc1ccc2c(NN=Cc3ccccc3Br)ccnc2c1	99*	98*	.	6
COc1ccc(-c2sc3ccc(OC)cc3c2-c2ccc(O)cc2)cc1	100*	76	7	3
O=C(Nc1ccc(S(=O)(=O)N2CCOCC2)cc1)c1ccc([N+](=O)[O-])s1	-2	6	95	38*
Cc1ccc(-n2nnnc2SC(C(=O)c2c[nH]c3ccccc23)c2ccccc2)cc1 (configuration not stated)	90*	65	3	2
CC(Oc1ccccc1)C(=O)NC1C(=O)N2C1SC(C)(C)C2C(=O)O (configuration not stated)	100*	100*	-4	-4
CCOC(=O)COc1ccccc1C=NNc1nnc2c3ccccc3n(C)c2n1	7	3	.	7
CN(/N=C/c1cc(Cl)cc(Cl)c1O)C(=S)NC(C)(C)C	.	.	7	.
Cc1ccc(-c2csc(-c3c[nH]c4ccccc34)n2)c(C)c1	95*	-7	40	.
C=C1c2cccc(O)c2C(=O)C2C(=O)[C@]3(O)C(=O)C(C(N)=O)C(=O)C(N(C)C)C3C(O)C12 (some centres not stated)	89	100*	.	.
